The structures appear in SMILES notation. The campaign covered roughly 360,000 compounds. About 7,500 (2.1%) were called active. Where a call stands in place of a potency, no number is given. Roughly 20% stayed inconclusive and do not appear here. The sample holds actives, similar compounds and a random draw of the others, so the mix is not that of the screen. The call rests on the fitted dose curve; in most records, active means well fitted inhibition curve with a large enough effect; inconclusive means small, poorly fitted or top-dose-only effect, or effect the other way; inactive means flat fitted curve, though single readings scatter.
Potency means the concentration at half of the fitted maximal effect.

The nature of the experiment: Nrf2 qHTS screen for inhibitors. Further: nearly all actives have a fitted effect of over 60% in size. Conditions: A549 ARE-Fluc reporter, luciferase luminescence, 18-24 h; series mostly up to 46 µM. An outline of the steps:
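Cells were seeded and rested 2 h, then exposed to compounds for 18-24 h. CellTiter-Fluor was read first as a viability measure. BugLite was added 15 min before the final luminescent read of ARE-luciferase activity in A549 cells.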
In general terms: qHTS replaces the single test concentration by a dilution series.
In the case of `CN(C)c1nc(N)nc(Cn2nnc(-c3ccc(C(F)(F)F)cc3)n2)n1`, the Potency result is “inactive”. In the case of `O=C(Nc1ccncc1)c1c(F)cccc1F` it was 9.2 µM (active). In the case of `CCOc1ccc(S(=O)(=O)N2CCN(C(=S)NCC3CCCO3)CC2)cc1` (stereo not given) it was “inactive”; in that of `COc1ccc(CN2C(CC(=O)Nc3cccnc3)c3ccc(C(F)(F)F)cc3S2(=O)=O)cc1` (stereo not given), “inactive”. Turning to `O=C(O)c1ccccc1/C=N/Nc1ccc(S(=O)(=O)Nc2ccc(Cl)cc2)cc1[N+](=O)[O-]`, the Potency result is “inactive”.

With `CCOC(=O)c1cnc(-n2nc(C)cc2C)nc1Nc1cccc(C(C)=O)c1`, the Potency entry is “inactive”. For `COc1ccc(NC(=O)CN(C)C(=O)c2cccc(S(=O)(=O)N3CCN(c4ccccc4)CC3)c2)cc1`, the Potency is 16.4 µM (active). In the case of `CN(Cc1cccnc1)C(=O)c1cc(COc2ccc3ncccc3c2)on1`, the Potency was 4.61 µM (active). On to `Cc1ccc(SCC(=O)Nc2ccc3oc(-c4ccccc4F)nc3c2)cc1`, for which the Potency result was “inactive”. As to `O=C(NCCc1ccco1)c1ccc(OCc2cn3ccccc3n2)cc1`, the Potency result is “inactive”. As for `CC(=O)c1c(C)[nH]c(C(=O)OCC(=O)NCCC(C)C)c1C`, the figure is 11.6 µM (active); as for `COCCn1c(SCC(=O)N2CCCCCC2)nc2c(c1=O)SCC2`, “inactive”; as for `Cc1cccc(NC(=O)c2cccc(S(=O)(=O)N3CCCC3)c2)n1`, “inactive”. For `N#CCc1c[nH]c2ccc([N+](=O)[O-])cc12`, the Potency entry is “inactive”.

As to `COc1ccc(S(=O)(=O)N2CCN(C(=S)NCC3CCCO3)CC2)cc1OC` (stereo not given), the Potency result was “inactive”.

Take `Cc1ccccc1Cn1nc(C)c(NC(=O)c2cc(-c3ccc(F)cc3)on2)c1C`: the Potency entry is “inactive”. Turning to `O=C(Nc1cccc(S(=O)(=O)N2CCOCC2)c1)C12CC3CC(CC(C3)C1)C2`, the Potency entry was “inactive”.

Regarding `O=C(CN1CCN(c2ccc(Cl)cc2)CC1)c1ccccc1`, the Potency entry was “inactive”.

As for `COC(=O)c1ccc(CNC(=O)Cn2cc(C)c(=O)[nH]c2=O)cc1`, the Potency result is “inactive”. Turning to `CCN(CCCNC(=O)c1cc2c(=O)n(CC)c3ccccc3c2s1)Cc1ccccc1`, the Potency result is “inactive”. On to `Cc1ccc(C)c(S(=O)(=O)N(C)c2ccc(OC(=O)C3CCN(C(=O)c4ccc(F)cc4)CC3)cc2)c1`, for which the Potency result was “inactive”. As for `Cc1ccc(C)c(Cn2c(C(=O)O)c(CNCc3cccs3)c3ccccc32)c1`, the entry is “inactive”; as for `O=C(NCc1cccs1)C1CCN(S(=O)(=O)c2ccc3c(c2)OCCO3)CC1`, “inactive”; as for `C=Cc1ccc(Cn2c(C(=O)O)c(CNC3CCCC3)c3ccc(C)cc32)cc1`, “inactive”.

`CC1(C)C(=O)CCC2(C)C1=CCC1C2C(=O)CC2(C)C1CCC2(O)C(=O)CO` (stereo not given): the Potency entry was “inactive”. In the case of `Cc1ccc(NC(=O)CN2C(=O)CC(C)Sc3ccccc32)c(C)c1` (stereo not given) it was “inactive”; in that of `COc1ccc(CNC(=O)c2cc3c(s2)-c2ccccc2OC3)cc1`, “inactive”. Consider `CCc1ccc(Oc2coc3cc(OC(=O)c4cc5ccccc5oc4=O)ccc3c2=O)cc1`, for which the Potency was 4.61 µM (active). Take `CCOc1ccccc1CNC(=O)c1ccc(-n2c(C)cc3c2CCC(C)C3)cc1` (stereo not given): the Potency result was “inactive”. For `COc1cccc(/C=N\NC(=O)C2=NNC(=O)C2C)c1O` (stereo not given), the Potency entry is “inactive”.

Consider `COc1cc2c(cc1OC)C(c1ccncc1)CC(=O)N2` (stereo not given), for which the Potency result is “inactive”. As to `Cc1cccc(-n2ncc3c(=O)[nH]c(SCC(=O)Nc4cc(C)on4)nc32)c1`, the Potency result was “inactive”.

For `CC(C[N+](C)(C)C)OC(N)=O` (stereo not given), the Potency result is “inactive”.

Regarding `COc1ccc(N(C)C(=O)CCS(=O)(=O)c2cccc3nsnc23)cc1`, the Potency result is “inactive”. In the case of `O=C(Nc1nc2c(F)cc(F)cc2s1)C1COc2ccccc2O1` (stereo not given), the Potency result is “inactive”.

`COc1ccc(CNC(=O)c2ccc(NC(=O)N3CC4CCCN4c4ccccc43)cc2)cc1` (stereo not given): the Potency result was “inactive”. In the case of `CCN1CCC(N(Cc2ccc(F)cc2)C(=O)Nc2cc(C)ccc2C)CC1`, the Potency result was “inactive”. Regarding `Cc1ccc(CN(C(=O)c2ccccc2[N+](=O)[O-])c2ccccn2)cc1`, the Potency entry is “inactive”. Turning to `CCCCNC(=O)C(C)N(CCN(C)C)C(=O)CCCN1C(=O)NC(c2ccc(Cl)cc2)C(C(=O)OCc2ccccc2)=C1C` (stereo not given), the Potency entry is “inactive”. For the molecule `COc1ccc(C(=O)NNC(=S)NC(=O)c2ccccc2[N+](=O)[O-])cc1`, the Potency entry was “inactive”. For the molecule `CCCOC(=O)c1[nH]c2c(c1C)C(=O)CC(c1cc(OC)c(OC)c(OC)c1)C2` (stereo not given), the Potency was 16.4 µM (active). Take `Cc1cccc(-n2c(SCC(N)=O)nc3c(c2=O)C2(CCCCC2)Cc2ccccc2-3)c1`: the Potency is 20.6 µM (active). As for `COc1ccc(-c2ccc3c(c2)C2CC3CCN2CCC#N)cc1` (stereo not given), the entry is “inactive”; as for `Cc1cc(Br)ccc1NC(=O)c1cnc(N2CCN(c3ccccn3)CC2)c2ccccc12`, 11.6 µM (active). In the case of `O=C(NNC(=O)c1ccc(-c2ccccc2)cc1)Nc1ccccc1`, the Potency entry was “inactive”. On to `Cc1ccc(NC(=O)c2oc3ccccc3c2NC(=O)Cc2cccs2)cc1`, for which the Potency entry was “inactive”. `O=C(Nc1cccc(NC(=O)c2cccc(F)c2)c1)c1ccccc1`: the Potency entry was “inactive”. Take `CCCN(CC(=O)Nc1ccccc1C)C(=O)c1ccc2[nH]c3c(c2c1)CC(C)CC3` (stereo not given): the Potency was 20.6 µM (active).

For `Cc1ccccc1NC(=O)CSC(=O)c1ccccc1`, the Potency entry was “inactive”. With `O=C(Cc1ccc(-n2c(=O)[nH]c3ccccc3c2=O)cc1)N1CCN(c2cccc(Cl)c2)CC1`, the Potency is 16.4 µM (active). Turning to `Cc1c(Cl)cccc1NC(=O)CCS(=O)(=O)c1ccc2c(c1)oc(=O)n2C`, the Potency result was “inactive”.

Turning to `CC1CCCCC1NC(=O)/C(C#N)=C/C=C/c1ccccc1[N+](=O)[O-]` (stereo not given), the Potency is 16.4 µM (active). As to `CCOc1cccc2c1N[C@@H](c1ccc(C(=O)O)cc1)[C@H]1CC=C[C@@H]21`, the Potency entry was “inactive”. With `CC(=O)Nc1ccc(NC(=O)COc2ncnc3ccccc23)cc1`, the Potency result is “inactive”. In the case of `Cc1nnc(N2CCC(C(=O)Nc3ccc(F)cc3)CC2)c2nn(-c3ccc(Cl)cc3)c(C)c12` it was “inactive”; in that of `CN(CCc1ccccc1)C(=O)c1cccc(NC(=O)Cc2cccc(NC(=O)C3CCCN(C(=O)CCc4ccccc4)C3)c2)c1` (stereo not given), 23.1 µM (active); in that of `CCc1ccc(CN(C)Cc2nc(Cc3ccccc3)no2)nc1`, “inactive”. With `C=CCOC(=O)c1ccccc1C(=O)OCC=C`, the Potency entry was “inactive”.

Take `O=C(O)CN1CCN(C(c2ccccc2)c2ccccc2)CC1`: the Potency entry was “inactive”.

Turning to `CSCc1nnc(NC(=O)c2ccc(S(=O)(=O)N3CCCCC3C)cc2)o1` (stereo not given), the Potency was 20.6 µM (active).

For the origin of these results see PubChem BioAssay AID504444 (National Center for Advancing Translational Sciences (NCATS), 2011).
